The text below walks through data of PubChem BioAssay (NCATS).

Where “and” joins values, the source holds several entries; their conditions need not be identical. Identical values can stand only once. Results filed as inconclusive are left out. A number with no mark means an inactive call. Calls of active or inactive are those of the source. Calls come from the whole dose curve; as a rule, active = well fitted curve in the direction sought with a large enough effect; inconclusive = small, poorly fitted or top-dose-only effect, or another doubt; inactive = no such curve, though single readings can be large or run the other way.
% is set by controls: 0 for no effect and ±100 for the full control effect; potency is the fitted concentration of half-maximal effect.

The test can be described thus: qHTS Assay for Identifying Gametocytocidal Compounds (AID 743244).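 For max response: actives lower the fluorescent signal which means gametocytes are killed.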 The settings on record: P. falciparum 3D7 stage III-V gametocytes, alamarBlue, 72 h; max response: hits give low values. The gist of the method: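 Compounds are pinned into medium, gametocytes (stage III–V, 3D7, 20,000 cells/well) added, and plates held 72 h at 37 °C in 5% CO2. AlamarBlue follows for 24 h before fluorescence reading.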
`C[C@]12CC[C@H]3[C@@H](CCC4=CC(=O)CC[C@@]43C)[C@@H]1CC[C@@H]2C(=O)CO`: the max response is 8.05%.
For `CC1=C(C(=O)OC(C)C)C(c2cccc([N+](=O)[O-])c2)C(C(=O)OC2CN(C(c3ccccc3)c3ccccc3)C2)=C(N)N1` (stereo not drawn), the max response is 7.23%.
Take `CCCCCCC[N+](CC)(CC)CCCCc1ccc(Cl)cc1`: the Potency was 3.55 µM (active).
With `Cc1ccnc(NS(=O)(=O)c2ccc(N)cc2)n1`, the max response is 9.97%.
Consider `Cc1onc(-c2c(Cl)cccc2Cl)c1C(=O)N[C@@H]1C(=O)N2[C@@H]1SC(C)(C)[C@@H]2C(=O)O`, for which the max response is -15.6%.
As for `CC1(C)O[C@@H]2[C@@H](CO[C@@]3(COS(N)(=O)=O)OC(C)(C)O[C@@H]23)O1`, the max response is 4.37%.
On the same count and under the same terms, the same measure for `CC[C@@H](CO)NCCN[C@@H](CC)CO`: 6.57%; for `O=C(OCC(O)CO)c1ccccc1Nc1ccnc2cc(Cl)ccc12` (stereo not drawn): 7.94%.
As for `C[n+]1c2cc(N)ccc2cc2ccc(N)cc21` (tested in a mixture with another compound), the Potency was 7.94 µM (active).
With `NC(=O)c1cc[n+](CC2=C(C(=O)[O-])N3C(=O)[C@@H](NC(=O)Cc4cccs4)[C@H]3SC2)cc1`, the max response was 1.11%.
In the case of `CN(C/C=C/c1ccccc1)Cc1cccc2ccccc12`, the max response was 6.22%.
Still for that read-out and setting: the value for `CC(=O)[C@H]1CC[C@H]2[C@@H]3C[C@H](C)C4=CC(=O)CC[C@]4(C)[C@H]3[C@@H](O)C[C@]12C` was 9.78%.
Still for that read-out and setting: the same measure for `CN(C)CC/C=C1/c2ccccc2COc2ccc(CC(=O)O)cc21`: 3.04%.
For the molecule `CN1CCC(=C2c3ccccc3Sc3ccccc32)CC1`, the Potency is 15.8 µM (active).
On to `C/C=C(/C(=C/C)c1ccc(O)cc1)c1ccc(O)cc1`, for which the max response was -1.19%.
Take `CN1C(CCl)Nc2cc(Cl)c(S(N)(=O)=O)cc2S1(=O)=O` (stereo not drawn): the max response is 12.5%.
Still for that read-out and setting: the value for `CCOC(=O)COc1ccc2c(C)c(CCN(CC)CC)c(=O)oc2c1Cl` was -0.591%; that for `CNC(=O)CN(CCN(CCN(CC(=O)[O-])CC(=O)NC)CC(=O)[O-])CC(=O)[O-].O.[Gd+3]` was 14.6% and -8.14%.
Regarding `COC(=O)[C@@H]1CC2=CC(=O)CC[C@]2(C)[C@@]23O[C@@H]2C[C@@]2(C)[C@@H](CC[C@@]24CCC(=O)O4)[C@H]13`, the max response was 1.84%.
Consider `COc1cc(N)c(Cl)cc1C(=O)NC1CCN(CCCOc2ccc(F)cc2)CC1OC` (stereo not drawn), for which the max response was -0.854%.
Consider `C[C@]12CCC(=O)C=C1CC[C@H]1[C@@H]3CC[C@](O)(C(=O)CO)[C@@]3(C)C[C@H](O)[C@@]12F`, for which the max response was 15.9% and -1.69%.
Same read-out and setting: the same measure for `CN=C(NC#N)NCCSCc1csc(N=C(N)N)n1`: 5.67%; for `CN(C)CCCOc1nn(Cc2ccccc2)c2ccccc12`: 10.4%.
